The values below come from PubChem BioAssay.

The nature of this experiment: JC-1 mitochondrial signal, unstimulated myeloma cells – cell-based, JC-1 fluorescence, RPMI8226, 24 h, 100 nL compound, profiling panel (AID 1169). Note: test concentration not given here. Conditions: JC-1 mitochondrial potential fluorescence, higher = more signal.
For `COC(=O)C(CC#Cc1ccc2c(c1)[C@]1(C(=O)N2)[C@H](C(=O)NC[C@H](O)c2ccccc2)[C@H]2C(=O)O[C@H](c3ccccc3)[C@H](c3ccccc3)N2[C@@H]1c1ccccc1OCCO)C(=O)OC`, the z-score is -1.16.

As for `CN(C)CCCNC(=O)[C@@]1(Cc2ccccc2I)c2ccccc2C(=O)N(C2CCCCC2)[C@H]1c1ccc(CO)cc1`, the z-score is -1.01.

As to `CN1C(=O)C2C=CC(C(O)c3ccc(-c4ccccc4)s3)N(NC(=O)OC(C)(C)C)C2C1=O` (stereo not given), the z-score is -0.0635.

Regarding `CCCNC(=O)[C@@]1(Sc2ccc(C)cc2)CC(=O)N(Cc2ccccc2Cl)[C@@H]1c1ccc(CO)cc1I`, the z-score was -0.547.

In the case of `CN(C)c1ccc(C(O)C2C=CC3C(=O)N(Cc4ccccc4)C(=O)C3N2n2cnnc2)cc1` (stereo not given), the z-score was -0.203.

On to `C[C@@H]1ON(c2ccccc2)[C@H](c2ccccc2)[C@H]1C(=O)O`, for which the z-score is -0.0601.

`O=C1[C@H]2C=C(I)[C@H](C[C@@H]2c2ccccc2)[C@@]12CO2`: the z-score was -1.2.

In the case of `C=CCC(OC(C)=O)[C@@H]1[C@@H](N(Cc2ccc(-c3cccc(C(F)(F)F)c3)o2)C(=O)c2ccc(-c3ccccc3)cc2)c2cc(OCCCO)ccc2N1C(=O)c1ccc2ccccc2c1` (stereo not given in full), the z-score was 0.677.

Take `O=C(NCc1ccc(F)cc1)[C@H]1C[C@H]2C(=O)N3CCC[C@H]3C(=O)N2[C@H]1c1ccc(O)cc1`: the z-score was found to be 0.207.

Consider `N#Cc1ccc(NN2C(C(O)C3CC=CCC3)C=CC3C(=O)N(c4ccccc4)C(=O)C32)cc1` (stereo not given), for which the z-score amounted to 0.418.

Compound `CCCNC(=O)[C@@]1(c2ccc([N+](=O)[O-])cc2)CC(=O)N(C(C)C)[C@@H]1c1ccc(CO)cc1` gave a z-score of 0.195.

With `CC(C)N1C(=O)C[C@@](C(=O)NCCN2CCOCC2)(c2ccc([N+](=O)[O-])cc2)[C@H]1c1ccc(CO)cc1`, the z-score was -0.95.

Compound `C[N+](C)(C)CCCC[C@@H]1NC(=O)[C@H]2C[C@@H](C(=O)NCCCCCNC(=O)CS)[C@@H](c3cccc(OCCO)c3)N2C1=O` registered a z-score of 0.812.

For `[N-]=[N+]=Nc1ccccc1[C@@H]1OC(c2ccc(OCCCO)cc2)=N[C@]1(Cc1ccccc1)C(=O)NCCN1CCOCC1`, the z-score was -1.26.

Take `CCOC(=O)C[C@H]1[C@H](OC(=O)c2ccccc2-c2ccccc2)[C@@H](NC(=O)C2CCCCC2)c2cc(OCCCO)ccc2N1C(=O)c1ccc2ccccc2n1`: the z-score is -0.21.

The compound `NC(=O)N1C(=O)C2C(C1=O)C1C=C(CCCO)C2C(c2ccc(CN3CCCC3)cc2)N1Cc1sc2ccccc2c1Cl` (stereo not given) showed a z-score of 0.0845.

`CC(C)(C)N1CC=CC23O[C@@H]4/C=C\CCCOC(=O)C4[C@H]2C(=O)N(CCCO)[C@@H]3C1=O` (stereo not given in full) returned a z-score of 0.233.

Regarding `CC(C)N1C(=O)c2ccccc2[C@](C)(C(=O)NCC(F)(F)F)[C@@H]1c1ccc(CO)cc1`, the z-score was 0.261.

Take `COc1ccc(C#Cc2ccc3c(c2)[C@]2(C(=O)N3)[C@H](C(=O)O)[C@H]3C(=O)O[C@H](c4ccccc4)[C@H](c4ccccc4)N3[C@@H]2c2ccccc2OCCO)cc1`: the z-score was -0.823.

Turning to `CCCCCC1=C2CNC(Cc3ccccc3)(C(=O)OC)C=C2C(C)C1=O` (stereo not given), the z-score is -0.608.

With `CCCCCCc1nc(-c2ccc(-c3ccc(Cl)c(Cl)c3)o2)cc2c1[Si](C(C)C)(C(C)C)OC2`, the z-score is -0.934.

On to `COC(=O)[C@H](Cc1ccccc1)N1CC2=CCCC=C[C@@H]2[C@H]1[C@H](O)Cc1ccccc1`, for which the z-score was -1.16.

Turning to `COC(=O)[C@@]1(Cc2ccc(F)cc2)[C@H]2c3cc(C(=O)N4CCCC4)n(CCc4ccccn4)c3C[C@H]2CN1C(=O)c1ccccc1`, the z-score was -0.815.

As to `O=C1N(CCS(=O)(=O)c2ccccc2)c2ccccc2C[C@]12N=C(c1ccc(OCCCO)cc1)O[C@@H]2c1ccccc1`, the z-score was -0.687.

As for `C=CCN1C(=O)[C@]2(O[C@H](CCn3cc([C@H](O)c4ccccc4)nn3)[C@@H]([Si](C)(C)c3ccc(OC)cc3)[C@@H]2C)c2cc(NC(=O)c3ccc(OC)cc3)ccc21`, the z-score is -1.17.

Consider `C=C(COC)C(=O)CC[C@@H](OC(C)=O)c1ccccc1OCCO`, for which the z-score was -0.557.

As to `COC(=O)[C@@]1(Cc2ccc(F)cc2)[C@H]2c3cc(C(=O)N4CCCC4)n(Cc4ccccn4)c3C[C@H]2CN1C(=O)c1ccccc1`, the z-score was -0.116.

Consider `C=CCOC(=O)[C@@H]1[C@H]2C(=O)O[C@H](c3ccccc3)[C@H](c3ccccc3)N2[C@H](c2ccc(OCCOC(=O)[C@H]3C[C@H]4C(=O)NCC(=O)N4[C@H]3c3cccc(OCCO)c3)cc2)[C@@]12C(=O)Nc1ccc(I)cc12`, for which the z-score was -0.632.

For the compound `COC(=O)C[C@H]1O[C@@]2(C[C@@H]1[Si](C)(C)C)C(=O)N(C)c1ccccc12`, the z-score was -1.09.

Take `CN(C)CCCC[C@@H]1NC(=O)[C@@H]2C[C@H](C(=O)NCCCCCCNC(=O)CS)[C@H](c3ccc(O)cc3)N2C1=O`: the z-score is -0.223.

With `CCOC(=O)C1=CC[C@@H](c2ccc(OC)cc2)N(S(=O)(=O)c2ccc(C)cc2)[C@H]1CC`, the z-score was -0.301.

On to `C=C(CCCC)/C(=C/C[C@H](OC(=O)c1ccncc1)c1ccc(OCCO)cc1)c1cnc2ccccc2c1`, for which the z-score was -0.756.

`COC(=O)[C@@]1(Cc2ccc(F)cc2)[C@H]2c3cc(C(=O)N4CCCC4)n(Cc4cc(F)cc5c4OCOC5)c3C[C@H]2CN1C(=O)c1ccccc1`: the z-score was -0.512.

As for `C=C(CCCC)C(=O)CC[C@H](OC(=O)c1ccccc1-c1ccccc1C(=O)O)c1ccc(OCCO)cc1`, the z-score is -0.346.

`C[N+](C)(C)CCCCNC(=O)[C@H]1C[C@H]2C(=O)N[C@@H](Cc3ccccc3)C(=O)N2[C@H]1c1cccc(OCCO)c1` returned a z-score of 0.0888.
